TEAD-YAP block: TEAD-YAP interaction inhibition. inhibition, % at 9.12 µM. HEK-TIYL cells, TEAD-Gal4/YAP UAS-luciferase luminescence. actives 1.4% (n = 640,000). AID 1259422; in the data active = inhibition above about 32%
MITF primary: human MITF inhibition, primary screen; O75030; AlphaScreen MITF homodimerization, bead proximity signal; inhibition, % at 2.6 µM; actives 0.91% (n = 650,000); in the data active = inhibition above about 50%
FBW7 act: activators of human E3 ligase FBW7; actives 0.13% (n = 650,000); AID 1259310; AlphaScreen FBW7–phospho-cyclin E peptide binding, activator screen; normalized activity (activation), % at 26.1 µM; in the data active = normalized activity above about 1.9%;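 note: purified mutant Fbw7 with reduced substrate affinity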
Target sequence (Q969H0 whole entry, looked up): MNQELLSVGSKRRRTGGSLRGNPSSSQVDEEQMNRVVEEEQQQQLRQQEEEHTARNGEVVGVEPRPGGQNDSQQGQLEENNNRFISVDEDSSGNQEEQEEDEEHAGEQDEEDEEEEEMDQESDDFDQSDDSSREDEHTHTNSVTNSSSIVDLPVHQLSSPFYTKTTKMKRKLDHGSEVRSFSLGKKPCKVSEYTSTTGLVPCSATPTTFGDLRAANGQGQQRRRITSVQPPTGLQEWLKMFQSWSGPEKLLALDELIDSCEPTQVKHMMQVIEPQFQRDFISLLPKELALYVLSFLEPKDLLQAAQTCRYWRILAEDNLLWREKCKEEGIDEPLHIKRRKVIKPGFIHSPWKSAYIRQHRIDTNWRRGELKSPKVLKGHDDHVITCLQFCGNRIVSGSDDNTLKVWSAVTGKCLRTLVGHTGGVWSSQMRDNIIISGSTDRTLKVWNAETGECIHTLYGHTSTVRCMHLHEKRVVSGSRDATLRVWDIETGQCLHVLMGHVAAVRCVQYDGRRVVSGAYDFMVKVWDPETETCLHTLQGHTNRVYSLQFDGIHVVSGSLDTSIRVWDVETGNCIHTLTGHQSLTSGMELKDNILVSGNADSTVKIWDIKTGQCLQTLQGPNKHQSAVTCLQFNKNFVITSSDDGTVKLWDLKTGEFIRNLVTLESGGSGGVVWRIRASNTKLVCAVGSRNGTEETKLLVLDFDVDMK
GPR151 ag: human GPR151 activation; actives 1% (n = 650,000); Q8TDV0; PathHunter beta-arrestin GPR151 cells, luminescence; AID 1508602; activation, % at 11.2 µM; in the data active = activation above about 4.9%
Large screens that a line does not name were inactive. Hits are enriched below; roughly 3.5% of the tested compounds scored in any of these assays.

COc1cccc(/C=N\Nc2cc(C)nc(-c3ccccc3O)n2)c1O	TEAD-YAP block 39
CC(C)=CCN1CCC(n2nccc2NC(=O)C2CCOC2)CC1 (stereo unspecified)	none
CC(=O)c1ccc(OCC(=O)NCC2Cc3c(F)ccc(-c4ccncc4)c3O2)cc1 (stereo unspecified)	TEAD-YAP block 33
CCC1=C[C@@H]2CN(C1)Cc1c([nH]c3ccccc13)[C@@](C(=O)OC)(c1cc3c(cc1OC)N(C)[C@H]1[C@@](O)(C(=O)OC)[C@H](OC(C)=O)[C@]4(CC)C=CCN5CC[C@]31[C@@H]54)C2	TEAD-YAP block 65
CN(C)c1ncn(-c2ccc(Nc3nccc(-c4cncc(N5CCOCC5)c4)n3)cc2)n1	TEAD-YAP block 63.0
COc1cnc(Nc2ccc(N3CCOCC3)cc2)nc1Nc1ccccc1C(N)=O	TEAD-YAP block 55.3
CC(C)CCN(C(=O)CCl)c1c(N)n(Cc2ccccc2)c(=O)[nH]c1=O	TEAD-YAP block 68.1
O=C(Nc1ccc2oc(-c3cccc4c(Br)cccc34)nc2c1)c1ccccc1[N+](=O)[O-]	TEAD-YAP block 43.2
CCc1nc2sc(C(=O)OC)c(N)c2c2c1CCCC2	none
Cc1cccc(NC(c2ccc(Cl)cc2)c2ccc3cccnc3c2O)n1 (stereo unspecified)	TEAD-YAP block 90
Cc1ccc(-c2nn(CN3CCCc4ccccc43)c(=S)n2-c2ccccc2)cc1	TEAD-YAP block 49
c1ccc(Nc2nc(NC3CC3)c3ncn(C4CCCCC4)c3n2)nc1	none
COc1ccc(-c2ccc(C(=O)NCc3ccco3)c(N(C)C)n2)cc1	none
CCC1CN(CCNC(=O)c2ccc(Cn3cnnn3)cc2)Cc2cc(OC)ccc2O1 (stereo unspecified)	none
O=C(CNC(=O)c1ccccc1)N/N=C/c1ccc(Br)cc1O	none
Cc1ccccc1C(=O)Nc1cc(-c2nc3cc(C(C)C)ccc3o2)ccc1Cl	none
COc1cc(Br)cc(/C=N/NC(=O)c2ccncc2)c1O	TEAD-YAP block 87, MITF primary 91
O=[N+]([O-])c1cccc(N=Cc2nc(-c3ccccc3Br)oc2O)c1	none
CN(C)c1ccc(/C=N/Nc2cn[nH]c(=O)n2)cc1	TEAD-YAP block 81
O=C(Nc1cc(Cl)ccc1Cl)c1cc(Cl)cc(Cl)c1O	TEAD-YAP block 56.8
Cc1nc(NCc2ccc3c(c2)OCO3)c2c(C)c(C)sc2n1	TEAD-YAP block 39
CCCC1=Nc2cc(C(=O)NCCOC)ccc2Sc2ccccc21	TEAD-YAP block 51.3
O=C1CC(c2ccccc2)CC(O)=C1C=NCc1ccccc1Cl (stereo unspecified)	TEAD-YAP block 51.0
CC(C)N(CCNc1nc(-c2cccc(N)c2)nc2c1ncn2C(C)C)C(C)C	TEAD-YAP block 53
CCOc1ccc(-c2c[n+]3c(n2Cc2ccccc2)SCCC3)cc1	TEAD-YAP block 67
O=C(Nc1ccc2nc(-c3ccco3)c(-c3ccco3)nc2c1)N1CCCC1	MITF primary 94.2
CCOC(=O)c1cc2c(c(CSc3nc4ccccc4c(=O)n3Cc3cccs3)c1)OCOC2	none
Cc1cccc(NC(=O)CSc2nc(C)cc(C)c2C#N)n1	TEAD-YAP block 80.8
Cn1cc(/C=C2/NC(=O)N(c3cccc(Cl)c3)C2=O)c2ccccc21	TEAD-YAP block 50
COc1ccc(Nc2ccc([N+](=O)[O-])c3nonc23)cc1	none
COc1ccc(C2CC(C(F)(F)F)n3ncc(C(=O)NCc4ccccc4)c3N2)cc1 (stereo unspecified)	none
CCOC(=O)c1c(C)c(C(=O)NCCCOC)c(C)n1C	none
O=C(NCc1ccccc1)c1ccc2nc(Nc3ccc(-n4ccnc4)cc3)sc2c1	TEAD-YAP block 36
COc1ccc(NS(=O)(=O)c2cc(C(=O)Nc3ccccc3)ccc2OC)cc1	none
CCCCCOC(=O)c1ccc(N2C(=O)c3ccc(C(=O)O)cc3C2=O)cc1	none
COC(=O)Cn1cc(/C=C2/NC(=O)N(c3cccc(Cl)c3)C2=O)c2ccccc21	none
CCn1c(SCc2cccnc2)nnc1-c1cc2ccccc2cc1O	TEAD-YAP block 44
CCC1CCCCN1CCCNC(=O)CSc1cc(=O)n(CC)c2ccccc12 (stereo unspecified)	none
COc1ccc(/C=C/C(=O)c2cccnc2)cc1OC	none
CCc1ccc(NC(=O)C(=O)N/N=C(\C)CC(=O)NC2C3CC4CC(C3)CC2C4)cc1 (stereo unspecified)	none
COc1cc([N+](=O)[O-])ccc1NC(=O)N1CCN(c2cccc(C(F)(F)F)c2)CC1	none
CCOc1cc(C2C(C#N)=C(N)OC(C)=C2C(=O)OC)c(Cl)cc1OCC(=O)OC (stereo unspecified)	none
COc1ccc(N2CCN(C(=O)CN(c3cccc(C)c3C)S(C)(=O)=O)CC2)cc1	none
CCCNc1ccc2ncc(-c3cccc(NC(C)=O)c3)n2n1	TEAD-YAP block 56
CCCNc1nc(Nc2ccccn2)nc2c1ncn2-c1ccsc1	TEAD-YAP block 62
CN(C)CCNC(=O)c1ccc2c(c1)CC(c1nc3ncc(-c4ccnc(N)n4)cc3[nH]1)CO2 (stereo unspecified)	MITF primary 72.0
CC1CCCN(C2=NC(=O)/C(=C/c3ccc(F)cc3)S2)C1 (stereo unspecified)	none
Oc1c(Br)cc(Br)cc1/C=N/Nc1ccccn1	none
NC(c1nc2ccc(-c3ccncc3)cc2[nH]1)c1ccc(F)cc1F (stereo unspecified)	none
O=C1OC(c2ccc(Cl)cc2)=N/C1=C/c1ccccc1OC(=O)c1ccc(Br)cc1	none
O=C(O)CCC(=O)n1c(/C=C/c2ccccc2)nc2ccccc21	TEAD-YAP block 82.8
COc1cccc(-n2c(SCC(=O)Nc3ccccc3OC)nnc2-c2cccnc2)c1	none
CC(C(=O)Nc1ccc(Cl)cn1)N1Cc2ccccc2C1=O (stereo unspecified)	TEAD-YAP block 85
O=S(=O)(c1ccc(NC(=S)N/N=C/c2cccc(O)c2O)cc1)N1CCOCC1	MITF primary 59
CCc1nc2sc(C(N)=O)c(N)c2c2c1CCCC2	TEAD-YAP block 38
CCOC(=O)C1=C(C)N=c2s/c(=C/c3ccc4c(c3)OCO4)c(=O)n2C1c1ccccc1F (stereo unspecified)	none
COC(=O)c1ccc(Cl)cc1NC(=O)C1=NNC(=O)CC1	none
O=C(c1cc2ccccc2o1)c1coc2ccc(O)cc12	TEAD-YAP block 65
COc1cc(/C=C2/C(=N)N3N=C(CC(C)C)SC3=NC2=O)ccc1OCCOc1ccc(C)c(C)c1	none
Clc1ccc(-n2ncc3c(N4CCN(c5ccc(Cl)c(Cl)c5)CC4)ncnc32)cc1	none
CCc1c(C#N)c(N)nc(SCC#N)c1C#N	FBW7 act 2.3
Cn1c(/C=N/Nc2nc3ccccc3[nH]2)nc2ccccc21	TEAD-YAP block 40
Cc1cc(=O)oc2cc(OCc3ccc(C(=O)NNC(=O)c4ccccc4)cc3)ccc12	none
O=C(O)C1Nc2c(Cl)cc(Cl)c(Cl)c2C2C=CCC12 (stereo unspecified)	MITF primary 57.7
Oc1ccc(-c2cn3c(n2)SCC3)cc1	none
COc1cc(NC(=O)c2cccc(-n3cc(Nc4cnnn4-c4ccccc4)cn3)c2)ccc1N1CCOCC1	none

High-throughput results: PubChem, The Scripps Research Institute Molecular Screening Center
